From PubChem BioAssay (NCATS)
Results filed as inconclusive are left out. The source made the active and inactive calls. Calls follow the shape of the dose curve; as a rule, active = well fitted curve in the direction sought with a large enough effect; inconclusive = small, poorly fitted or top-dose-only effect, or another doubt; inactive = no such curve, though single readings can be large; an effect the other way counts as inactive or inconclusive.

Experiments:
MCC-13 = experiment: qHTS assay to identify novel small-molecules to repurpose for Merkel cell carcinoma treatment (AID 1296009); details: MCC and control cell lines, CellTiter-Glo viability, 72 h; series mostly up to 46 µM; also: nearly all actives have a fitted effect of over 60% in size
Summary of the method: (§1)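 72 hr, 37 degree celsius; NPC 8-pt / MIPE 11-pt dose response; compound pinned in DMSO; CellTiter-Glo, 10 min RT, luminescence; normalized to no-cell and DMSO controls.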

MCC-26 = experiment: as above; details: MCC and control cell lines, CellTiter-Glo viability, 72 h; series mostly up to 46 µM
Summary of the method: as §1

MKL-1 = experiment: as above; details: MCC and control cell lines, CellTiter-Glo viability, 72 h; series mostly up to 46 µM
Summary of the method: as §1

MKL-2 = experiment: as above; details: MCC and control cell lines, CellTiter-Glo viability, 72 h; series mostly up to 46 µM
Summary of the method: as §1

UISO = experiment: as above; details: MCC and control cell lines, CellTiter-Glo viability, 72 h; series mostly up to 46 µM
Summary of the method: as §1

WaGa = experiment: as above; details: MCC and control cell lines, CellTiter-Glo viability, 72 h; series mostly up to 46 µM
Summary of the method: as §1

C33A = experiment: Primary qHTS to identify gynecologic anti-cancer compounds using libraries of approved drugs and bioactive compounds (AID 1345084); details: Gynecologic cancer cell panel viability, ATPlite luminescence, 48 h; series mostly up to 57.5 µM; also: nearly all actives have a fitted effect of over 55% in size
Summary of the method: (§2)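 Cells, 1,000 per well, were allowed to settle for 16 h at 37 C before compound addition. Five concentrations were tested for 48 h, and viability was read by ATPlite luminescence after 15 min at room temperature.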

CAOV3 = experiment: as above; details: Gynecologic cancer cell panel viability, ATPlite luminescence, 48 h; series mostly up to 57.5 µM
Summary of the method: as §2

CASKI = experiment: as above; details: Gynecologic cancer cell panel viability, ATPlite luminescence, 48 h; series mostly up to 57.5 µM
Summary of the method: as §2

NIH3T3 = experiment: qHTS assay to identify novel small-molecules to repurpose for Merkel cell carcinoma treatment (AID 1296009); details: MCC and control cell lines, CellTiter-Glo viability, 72 h; at 44.8 µM (top of the series); also: nearly all actives have a fitted effect of over 60% in size
Summary of the method: as §1
% is scaled to controls: 0 for no effect and ±100 for the full control effect; potency is read from the fitted curve at half-maximal effect.

O=C1OC2(c3ccccc31)c1cc(Br)c(O)c(Br)c1Oc1c2cc(Br)c(O)c1Br
inactive: Potency (MCC-13) | Potency (MCC-26) | Potency (MKL-1) | Potency (MKL-2) | Potency (UISO) | Potency (WaGa) | Potency (C33A) | Potency (CAOV3) | Potency (CASKI)

Cc1c(-c2ccccc2)oc2c(C(=O)OCCN3CCCCC3)cccc2c1=O
inactive: Potency (MCC-13) | Potency (MCC-26) | Potency (MKL-1) | Potency (MKL-2) | Potency (UISO) | Potency (WaGa) | Potency (C33A) | Potency (CAOV3) | Potency (CASKI)

COc1ccccc1N1CCN(CCCCNC(=O)c2ccc(-c3ccc(C(C)=O)cc3)cc2)CC1
inactive: Potency (MCC-13) | Potency (MCC-26) | Potency (MKL-1) | Potency (MKL-2) | Potency (UISO) | Potency (WaGa) | Potency (C33A) | Potency (CAOV3) | Potency (CASKI)

CCC(C(=O)OCCOCCN(CC)CC)c1ccccc1 (stereo not drawn)
inactive: Potency (MCC-13) | Potency (MCC-26) | Potency (MKL-1) | Potency (MKL-2) | outcome (NIH3T3) | Potency (UISO) | Potency (WaGa) | Potency (C33A) | Potency (CAOV3) | Potency (CASKI)

O=S(=O)(O)c1ccc(O)cc1
inactive: Potency (MCC-13) | Potency (MCC-26) | Potency (MKL-1) | Potency (MKL-2) | Potency (UISO) | Potency (WaGa) | Potency (C33A) | Potency (CAOV3) | Potency (CASKI)

CC(=O)Nc1ccc(OC(=O)c2ccccc2OC(C)=O)cc1
inactive: Potency (MCC-13) | Potency (MCC-26) | Potency (MKL-1) | Potency (MKL-2) | outcome (NIH3T3) | Potency (UISO) | Potency (WaGa) | Potency (C33A) | Potency (CAOV3) | Potency (CASKI)

CC1(COc2ccc(CC3SC(=O)NC3=O)cc2)CCCCC1 (stereo not drawn)
inactive: Potency (MCC-13) | Potency (MCC-26) | Potency (MKL-1) | Potency (MKL-2) | outcome (NIH3T3) | Potency (C33A) | Potency (CASKI)

FC(F)(F)C(F)(F)C(F)(F)C(F)(F)C(F)(F)C(F)(F)C(F)(F)C(F)(F)Br
inactive: Potency (MCC-13) | Potency (MCC-26) | Potency (MKL-1) | Potency (MKL-2) | Potency (UISO) | Potency (WaGa) | Potency (C33A) | Potency (CAOV3) | Potency (CASKI)

C[C@@H](O)[C@H]1C(=O)N2C(C(=O)O)=C([C@H]3CCCO3)S[C@H]12
inactive: Potency (MCC-13) | Potency (MCC-26) | Potency (MKL-1) | Potency (MKL-2) | outcome (NIH3T3) | Potency (UISO) | Potency (WaGa) | Potency (C33A) | Potency (CASKI)

CC(C)NCC(O)c1ccc2ccccc2c1 (stereo not drawn)
inactive: Potency (MCC-13) | Potency (MCC-26) | Potency (MKL-1) | Potency (MKL-2) | outcome (NIH3T3) | Potency (UISO) | Potency (WaGa) | Potency (C33A) | Potency (CASKI)

NC(=S)N/N=C/c1cccnc1
inactive: Potency (MCC-13) | Potency (MCC-26) | Potency (MKL-1) | Potency (MKL-2) | Potency (UISO) | Potency (WaGa) | Potency (C33A) | Potency (CAOV3) | Potency (CASKI)

COc1ccc(-c2cc(C(F)F)nn2-c2ccc(S(N)(=O)=O)cc2)cc1F
inactive: Potency (MCC-13) | Potency (MCC-26) | Potency (MKL-1) | Potency (MKL-2) | Potency (UISO) | Potency (WaGa) | Potency (C33A) | Potency (CAOV3) | Potency (CASKI)

O=C(O)Cc1csc(-c2ccc(Cl)cc2)n1
inactive: Potency (MCC-13) | Potency (MCC-26) | Potency (MKL-1) | Potency (MKL-2) | Potency (UISO) | Potency (WaGa) | Potency (C33A) | Potency (CAOV3) | Potency (CASKI)

CC(C)CCCC(C)N (stereo not drawn)
inactive: Potency (MCC-13) | Potency (MCC-26) | Potency (MKL-1) | Potency (MKL-2) | outcome (NIH3T3) | Potency (UISO) | Potency (WaGa) | Potency (C33A) | Potency (CAOV3) | Potency (CASKI)

CCN1/C(=C/C=C/c2sc3ccccc3[n+]2CC)Sc2ccccc21
active: Potency (MCC-13) 3260 nM | Potency (MCC-26) 5800 nM | Potency (MKL-1) 366 nM | Potency (MKL-2) 58 nM | Potency (UISO) 366 nM | Potency (WaGa) 820 nM | Potency (C33A) 2510 nM

Nc1nc(N)c(-c2ccccc2)s1
inactive: Potency (MCC-13) | Potency (MCC-26) | Potency (MKL-1) | Potency (MKL-2) | Potency (UISO) | Potency (WaGa) | Potency (C33A) | Potency (CAOV3) | Potency (CASKI)

CCOC(=O)[C@@](C)(N)Cc1ccc(O)c(O)c1
inactive: Potency (MCC-13)

CC(=O)N[C@@H](CCC(=O)O)C(=O)O
inactive: Potency (MCC-13) | Potency (MCC-26) | Potency (MKL-1) | Potency (MKL-2) | outcome (NIH3T3) | Potency (UISO) | Potency (WaGa) | Potency (C33A) | Potency (CAOV3) | Potency (CASKI)

CC(C)[C@@H]1CC[C@@H](C)CC1=O
inactive: Potency (MCC-13) | Potency (MCC-26) | Potency (MKL-1) | Potency (MKL-2) | Potency (UISO) | Potency (WaGa) | Potency (C33A) | Potency (CAOV3) | Potency (CASKI)

NC1CCN(c2nc3c(cc2F)c(=O)c(C(=O)O)cn3-c2ccc(F)cc2F)C1 (stereo not drawn)
inactive: Potency (MCC-13) | Potency (MCC-26) | Potency (MKL-1) | Potency (MKL-2) | outcome (NIH3T3) | Potency (UISO) | Potency (WaGa) | Potency (C33A) | Potency (CAOV3) | Potency (CASKI)

COc1cc(C)nc(-n2nc(C)cc2OC)n1
inactive: Potency (MCC-13) | Potency (MCC-26) | Potency (MKL-1) | Potency (MKL-2) | outcome (NIH3T3) | Potency (WaGa) | Potency (C33A) | Potency (CASKI)

COc1ccc(C(=O)c2ccccc2O)c(O)c1
inactive: Potency (MCC-13) | Potency (MCC-26) | Potency (MKL-1) | Potency (MKL-2) | Potency (UISO) | Potency (WaGa) | Potency (C33A) | Potency (CAOV3) | Potency (CASKI)

N=C(N)N1CCc2ccccc2C1
inactive: activity change, negative = cytotoxicity (MCC-13) 22.3% [at 4.84 µM] | activity change, negative = cytotoxicity (MCC-26) -4.65% [at 4.84 µM] | activity change, negative = cytotoxicity (MKL-1) -2.59% [at 4.84 µM] | activity change, negative = cytotoxicity (MKL-2) -8.08% [at 4.84 µM] | activity change, negative = cytotoxicity (UISO) -8.38% [at 4.84 µM] | activity change, negative = cytotoxicity (WaGa) -9.27% [at 4.84 µM] | activity change, negative = cytotoxicity (C33A) -2.35% [at 6.55 µM] | activity change, negative = cytotoxicity (CAOV3) 8.37% [at 6.55 µM] | activity change, negative = cytotoxicity (CASKI) -9.81% [at 6.55 µM]

NC(N)=NN=C(/C=C/c1ccc([N+](=O)[O-])o1)/C=C/c1ccc([N+](=O)[O-])o1
active: Potency (MCC-13) 2660 nM | Potency (MCC-26) 2660 nM | Potency (MKL-1) 376 nM | Potency (MKL-2) 237 nM | Potency (UISO) 841 nM | Potency (WaGa) 237 nM | Potency (C33A) 12600 nM | Potency (CAOV3) 6310 nM

CN(C)CCOC(c1ccc(Cl)cc1)c1ccccn1 (stereo not drawn)
inactive: Potency (MCC-13) | Potency (MCC-26) | Potency (MKL-1) | Potency (MKL-2) | Potency (UISO) | Potency (WaGa)
